High-throughput results from PubChem BioAssay.
BAZ2B block = inhibitors of human BAZ2B bromodomain; AlphaScreen BAZ2B-H3K14Ac peptide displacement; Potency, µM (titrated, usually from 114 µM), inactives show at the top dose activity change, negative = inhibition, hits mostly inhibitors; 4.4% of 360,000 active; note: % is set by controls: 0 for no effect and ±100 for the full control effect; nearly all actives have a fitted effect of over 60% in size
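Compounds, titrated to a top concentration of 110 uM, were incubated 30 min at room temperature with preformed BAZ2B/acetyl-K14 H3 peptide complex (50 nM each). Proximity signal was measured by AlphaScreen after 20 min with beads.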
G9a block = G9a (human) methyltransferase inhibition. Q96KQ7. G9a H3K9 monomethylation, AlphaScreen, 2 h. Potency, µM (top dose mostly 102 µM), for the others: at the top dose activity, negative = inhibition, actives largely listed as inhibitors. 8.8% of 350,000 active. AID 504332; note: % is set by controls: 0 for no effect and ±100 for the full control effect; nearly all actives have a fitted effect of over 75% in size
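G9a (20 nM) was preincubated 15 min with compound, then reacted 2 h at room temperature with 500 nM biotin-H3K9 peptide and 20 µM SAM. Monomethyl-H3K9 detected by AlphaScreen using anti-H3K9me1 antibody.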
JMJD2A Tudor = JMJD2A Tudor domain (human) inhibition; O75164; AlphaScreen JMJD2A-Tudor / H3K4me3 peptide binding; Potency, µM (doses to about 114 µM), without a hit: at the highest dose activity change, negative = inhibition, hits mostly inhibitors; 4.4% of 390,000 active; AID 504339; note: % is set by controls: 0 for no effect and ±100 for the full control effect; nearly all actives have a fitted effect of over 50% in size
PLK1 PBD inh = blocks phosphopeptide binding to human PLK1 polo-box domain; P53350; Plk1 PBD binding of FITC phosphopeptide, fluorescence polarization; Potency, µM, for inactives: max response, negative = inhibition, actives largely listed as inhibitors; 2.8% of 360,000 active; note: series mostly up to about 57 µM; % is set by controls: 0 for no effect and ±100 for the full control effect; nearly all actives have a fitted effect of over 65% in size
HP1b binding inh = blocks HP1-beta chromodomain binding to methylated histone tails | P83916 | AlphaScreen HP1-beta / biotin-H3K9me3 peptide binding | Potency, µM (highest dose often 114 µM), without a hit: at the highest dose activity change, negative = inhibition, hits mostly inhibitors | 0.56% of 390,000 active; note: nearly all actives have a fitted effect of over 70% in size
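AlphaScreen: HP1-beta (50 nM) preformed 30 min with biotin-H3(1-18)K9me3 peptide (50 nM) in PBS pH 7.4, 0.01% Tween-20. Compound added for 30 min at RT, then streptavidin donor/nickel chelate acceptor beads (10 ug/mL) for 30 min.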
Sfp inh = blocks B. subtilis Sfp PPTase activity; Q9F4F7; Biochemical Sfp PPTase activity, qHTS; Potency, µM, for the others: largest response in the series, negative = inhibition, most hits filed as inhibitors; 3.5% of 310,000 active;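 note: the enzyme is Sfp with the accession as filed and its product quenches rhodamine fluorescence; 0% = enzyme reaction without inhibitor and -100% = no enzyme wells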
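Fluorescence-quenching assay: 15 nM Sfp-PPTase preincubated 15 min at room temperature with compound, then 5 uM rhodamine-CoA and 12.5 uM BHQ-2-labelled YbbR peptide added. Fluorescence (ex 525/em 598 nm) read at start and after 30 min; difference gives rate.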
Starred values were filed as active, the others as inactive; [ ] = another dose, or the depositor's remark. Only some compounds are listed: those with a hit (about 12% of all), similar ones and a draw of the others. Calls come from the whole dose curve; as a rule, active = well fitted curve in the direction sought with a large enough effect; inconclusive = small, poorly fitted or top-dose-only effect, or another doubt; inactive = no such curve, though single readings can be large; an effect the other way counts as inactive or inconclusive. Potency is the fitted concentration of half-maximal effect.

`O=C(COc1ccccc1)Nc1cc(S(=O)(=O)N2CCOCC2)ccc1N1CCCC1` gave BAZ2B block -5%, G9a block inconclusive, JMJD2A Tudor -18%, PLK1 PBD inh -7% and HP1b binding inh 12%.
`O=C(NCc1n[nH]c(=S)n1-c1cccc(Cl)c1)c1ccc(S(=O)(=O)N2CCCCC2)cc1` gave BAZ2B block 16%, G9a block 3.2µM*, JMJD2A Tudor -31%, PLK1 PBD inh -8%, HP1b binding inh 21% and Sfp inh -12%.
Screening CCn1c2ccccc2c2cc(/C(C)=N/O)ccc21 returned BAZ2B block -8%, G9a block -1%[59 µM], JMJD2A Tudor -19%, PLK1 PBD inh 3%, HP1b binding inh 29% and Sfp inh 3%.
CC(=O)Nc1cccc(NC(=O)Cc2cccs2)c1 was read as BAZ2B block inconclusive, G9a block 79µM*, JMJD2A Tudor -25%, PLK1 PBD inh -12%, HP1b binding inh 20% and Sfp inh 2%.
For Nc1c(Nc2ccccc2)c2ccccc2oc1=O the results were BAZ2B block inconclusive, G9a block 50µM*, JMJD2A Tudor -34%, PLK1 PBD inh 2%, HP1b binding inh -3% and Sfp inh -6%.
For COc1ccc(OC)c2sc(N(CCN(C)C)C(=O)c3ccc4ccccc4c3)nc12 the results were BAZ2B block inconclusive, G9a block 16µM*, JMJD2A Tudor inconclusive, PLK1 PBD inh -16%, HP1b binding inh -19%[57 µM] and Sfp inh inconclusive.
Screening CCO/C(C)=C1\N=C(c2ccc(Cl)cc2)OC1=O returned BAZ2B block -6%[57.1 µM], G9a block 45µM*, JMJD2A Tudor -19%, PLK1 PBD inh inconclusive, HP1b binding inh 34% and Sfp inh 22%.
O=C(NC(=S)N1CCOCC1)C12CCC3CC(CC(C3)C1)C2 was read as BAZ2B block 12%, G9a block 10%[59 µM], JMJD2A Tudor -23%, PLK1 PBD inh 30µM*, HP1b binding inh -11% and Sfp inh -29%.
Screening CCOc1ccc(OCCOc2cccc(C(F)(F)F)c2)cc1 returned BAZ2B block 11%, G9a block 52%, JMJD2A Tudor -16%[11.4 µM], PLK1 PBD inh -11%, HP1b binding inh 71% and Sfp inh 6%.
Screening COc1ccc(Br)cc1CN(C)CC(=O)Nc1cccc(S(=O)(=O)N2CCCC2)c1 returned JMJD2A Tudor 25µM*, PLK1 PBD inh 6% and HP1b binding inh inconclusive.
Screening Cc1cccc(-c2nc(S(=O)(=O)c3ccccc3)c(N3CCOCC3)o2)c1 returned BAZ2B block -35%, G9a block inconclusive, JMJD2A Tudor -30%, PLK1 PBD inh -22%, HP1b binding inh 6%[57 µM] and Sfp inh -3%.
For CC(C)CN(C(=O)CC1OC(=O)c2ccccc21)c1c(N)n(Cc2ccccc2)c(=O)[nH]c1=O (stereo unspecified) the results were BAZ2B block 10%, G9a block 56µM*, JMJD2A Tudor -1%, PLK1 PBD inh -4% and HP1b binding inh 39%.
For CC(C)[C@@H](OCc1ccccc1)[C@H](C)/C=N\O[C@@H](C)c1cn([C@@H]2COC[C@@H]2O)nn1 the results were Sfp inh 1%.
COC(=O)c1cc2sccc2n1CC(=O)Nc1cc(Cl)ccc1OC was read as BAZ2B block 0%, G9a block -19%[59 µM], JMJD2A Tudor 5% and HP1b binding inh 24%.
Screening O=C(O)C1C2CCC(C2)C1C(=O)N1CCCC1 (stereo unspecified) returned BAZ2B block -14%, G9a block -12%, JMJD2A Tudor -3%, PLK1 PBD inh 3%, HP1b binding inh 44% and Sfp inh 45µM*.
Screening CN1CCN(c2ccc([N+](=O)[O-])cc2C(=O)N2CCCCC2)CC1 returned BAZ2B block 8%, G9a block -11%[59 µM], JMJD2A Tudor -3%, PLK1 PBD inh 2%, HP1b binding inh 14% and Sfp inh 23%.
`Nc1nc(-c2ccc(Br)s2)c(Br)s1` gave BAZ2B block 40µM*, G9a block inconclusive, JMJD2A Tudor inconclusive, PLK1 PBD inh inconclusive, HP1b binding inh -29% and Sfp inh 35µM*.
O=C(CCc1c[nH]c2ccccc12)NCc1ccc2c(c1)OCO2 was read as BAZ2B block inconclusive, G9a block 56µM*, JMJD2A Tudor -14%, PLK1 PBD inh 1%, HP1b binding inh 15% and Sfp inh 9%.
Screening CCN(CC)CCNC(=O)c1ccc(NC(=O)C2CC(=O)N(c3ccc4c(c3)OCCO4)C2)cc1 (stereo unspecified) returned BAZ2B block 0%, G9a block 40µM*, JMJD2A Tudor -9%, PLK1 PBD inh -27% and HP1b binding inh 13%.
Screening CCC(Oc1ccccc1)C(=O)Nc1ccc(OCc2cc(=O)n3ccc(C)cc3n2)cc1 (stereo unspecified) returned BAZ2B block 6%, G9a block -4%[59 µM], JMJD2A Tudor 13% and HP1b binding inh 27%[57 µM].
Cc1ccc(CCNC(=O)C2=CCN(S(=O)(=O)c3ccccc3)CC2)cc1 was read as BAZ2B block -10%, G9a block -12%[59 µM], JMJD2A Tudor -4%, PLK1 PBD inh -11%, HP1b binding inh 63% and Sfp inh 15%.
Screening CC12CCC(C(=O)N3CCN(Cc4ccccc4)CC3)(OC1=O)C2(C)C (stereo unspecified) returned BAZ2B block 10%, G9a block 0%, JMJD2A Tudor -4%, PLK1 PBD inh -4%, HP1b binding inh 32% and Sfp inh 15%.
For CCOc1cc(CNCCc2ccc(S(N)(=O)=O)cc2)ccc1OCc1ccc(Cl)cc1 the results were BAZ2B block 4%[57.1 µM], G9a block 10%, JMJD2A Tudor -21%, PLK1 PBD inh -6%, HP1b binding inh 10% and Sfp inh 8.9µM*.
`CCCCOC(=O)/C=C\C(=O)OCCCC` gave BAZ2B block -8%, G9a block 24%[59 µM], JMJD2A Tudor 5%, PLK1 PBD inh -2%, HP1b binding inh 55% and Sfp inh -2%.
Cc1ccc(Nc2nc(C)cs2)cc1 was read as BAZ2B block -23%, G9a block 35µM*, JMJD2A Tudor inconclusive, PLK1 PBD inh inconclusive, HP1b binding inh inconclusive and Sfp inh 22µM*.
For CCOC(=O)N1CCC(NC(=O)C2=CCN(S(=O)(=O)c3ccccc3)CC2)CC1 the results were BAZ2B block -11%, G9a block -32%, JMJD2A Tudor -14%, PLK1 PBD inh 1%, HP1b binding inh 37% and Sfp inh 9%.
For CCOc1ccc(-c2nonc2NC(=O)COc2ccccc2)cc1 the results were BAZ2B block 7%, G9a block -27%[59 µM], JMJD2A Tudor -11% and HP1b binding inh 31%.
Screening CCOc1ccc(NC(=O)c2ccc(NC(=O)CCS(=O)(=O)c3cccs3)cc2)cc1 returned BAZ2B block -4%, G9a block -3%[59 µM], JMJD2A Tudor -8% and HP1b binding inh 29%.
